The nature of experiment [1]: rapamycin-like changes in RPL19A-GFP expression – cell-based, S. cerevisiae, multiplex flow cytometry, primary screen (AID 1862; in the data active means percent of DMSO control GFP below about 86%;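 further: lower values mimic rapamycin by blocking the RPL19A rise seen in DMSO cells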). The note with it: S. cerevisiae RPL19A-GFP strain, flow cytometry fluorescence, 3 h; at 10 µM; stronger effect = lower value.
Experiment [2] is described as follows: TOR pathway GLN3 branch reporter MEP2-GFP changes – S. cerevisiae, multiplex flow cytometry, primary screen (AID 1867;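 active means GFP response, as percent of the DMSO control, above the screen-wide mean plus 3 SD, about 139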;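 further: median GFP channel fluorescence of barcode-gated MEP2-GFP cells measured by flow cytometry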). The note with it: S. cerevisiae MEP2-GFP strain, 3 h, at 10 µM, stronger effect = higher value, 100% means same as DMSO wells.
Experiment [3] is described as follows: TOR pathway RTG branch CIT2 reporter changes – S. cerevisiae, GFP fusion, multiplex flow cytometry, primary screen (AID 1870;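 active means percent response above a set limit, the screen-wide mean plus 3 SD, cut at about 130% in these data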;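 further: barcoded CIT2-GFP strain pooled with four other GFP strains with rapamycin as positive control; median GFP fluorescence per well over plate mean of DMSO wells so 100% = DMSO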). The note with it: S. cerevisiae CIT2-GFP expression, 3 h, at 10 µM, stronger effect = higher value.
Experiment [4] in a line: TOR pathway LAP4-GFP level changes – S. cerevisiae, multiplex flow cytometry, primary screen (AID 1873;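 active means GFP signal, as percent of the solvent control, above the screen mean plus 3 SD, about 149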). The note with it: S. cerevisiae LAP4-GFP expression, 3 h, at 10 µM, stronger effect = higher value.
Experiment [5] is described as follows: yeast AGP1-GFP level changes, GLN3 branch – cell-based, multiplex flow cytometry, S. cerevisiae, primary screen (AID 1887;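 active means GFP signal above the screen-wide mean plus 3 SD, that is over about 124.5% of the solvent control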;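 further: AGP1-GFP fusion strain of S. cerevisiae within a five-strain barcoded multiplex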). The note with it: 3 h, at 10 µM, stronger effect = higher value. On the technique in general: Flow cytometry measures light scatter and fluorescence of single cells or particles in a stream.
Experiment [6] can be described thus: reduced mouse 2C T cell binding to pMHC/ICAM-1 vesicles – MLPCN validation set, flow cytometry, LFA-1/ICAM-1 modulator project, pilot screen (AID 2523;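 active means response below a set limit, under 55% cells CD8-positive and vesicle-bound, and CD8 cells' 90th-percentile brightness under 279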;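 on vesicle binding response: mean PE anti-B7-1 fluorescence of CD8+ cells relative to row control; 100% = QL9-loaded vesicles with DMSO vehicle in the same plate row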). The note with it: 2C mouse CD8+ T cells, at 7 µM, stronger effect = lower value; double positive events: measured here: CD8+/vesicle+ event percentage.
The target in experiment [7] is Integrin beta-1 (Homo sapiens) + Integrin alpha-4 (Homo sapiens) (UniProt P13612+P05556). As to the kind of experiment: alpha4beta1 integrin LIBS antibody binding reduction – U937 cells, HUTS-21 mAb, flow cytometry, validation set, VLA-4 allosteric modulator project, pilot screen (AID 2674;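 active means inhibition above 50%, about 3 SD of the validation set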;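 further: antibody binding induced by the VLA-4 ligand LDV present at three times its Kd; 0% = LDV ligand with antibody and no compound and 100% = antibody without LDV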). The note with it: HUTS-21 LIBS mAb binding, at 6.7 µM, stronger effect = higher value, binding induced by LDV ligand.
Sequence of Integrin beta-1 (Homo sapiens) + Integrin alpha-4 (Homo sapiens) (P05556 whole entry, looked up): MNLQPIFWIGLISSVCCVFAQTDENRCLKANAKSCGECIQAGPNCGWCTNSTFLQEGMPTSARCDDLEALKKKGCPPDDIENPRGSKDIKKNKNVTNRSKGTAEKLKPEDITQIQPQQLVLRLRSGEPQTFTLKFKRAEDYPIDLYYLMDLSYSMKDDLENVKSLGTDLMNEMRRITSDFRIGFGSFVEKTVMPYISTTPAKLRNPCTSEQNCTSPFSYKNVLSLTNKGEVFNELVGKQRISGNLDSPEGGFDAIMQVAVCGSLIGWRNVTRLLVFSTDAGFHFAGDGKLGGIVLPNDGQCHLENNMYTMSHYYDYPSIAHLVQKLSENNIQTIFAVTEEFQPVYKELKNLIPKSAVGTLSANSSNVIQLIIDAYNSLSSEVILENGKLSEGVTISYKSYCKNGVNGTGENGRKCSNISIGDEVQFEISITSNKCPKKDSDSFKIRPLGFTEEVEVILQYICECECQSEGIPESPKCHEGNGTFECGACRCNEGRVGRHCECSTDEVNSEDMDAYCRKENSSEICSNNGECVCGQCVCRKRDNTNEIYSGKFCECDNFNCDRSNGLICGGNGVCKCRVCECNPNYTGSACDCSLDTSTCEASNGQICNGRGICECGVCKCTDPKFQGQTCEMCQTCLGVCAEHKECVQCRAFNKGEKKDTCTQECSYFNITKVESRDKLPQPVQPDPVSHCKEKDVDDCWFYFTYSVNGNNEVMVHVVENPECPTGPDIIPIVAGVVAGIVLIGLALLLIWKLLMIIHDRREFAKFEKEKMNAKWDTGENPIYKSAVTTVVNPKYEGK
Sequence of Integrin beta-1 (Homo sapiens) + Integrin alpha-4 (Homo sapiens) (P13612 whole entry, looked up): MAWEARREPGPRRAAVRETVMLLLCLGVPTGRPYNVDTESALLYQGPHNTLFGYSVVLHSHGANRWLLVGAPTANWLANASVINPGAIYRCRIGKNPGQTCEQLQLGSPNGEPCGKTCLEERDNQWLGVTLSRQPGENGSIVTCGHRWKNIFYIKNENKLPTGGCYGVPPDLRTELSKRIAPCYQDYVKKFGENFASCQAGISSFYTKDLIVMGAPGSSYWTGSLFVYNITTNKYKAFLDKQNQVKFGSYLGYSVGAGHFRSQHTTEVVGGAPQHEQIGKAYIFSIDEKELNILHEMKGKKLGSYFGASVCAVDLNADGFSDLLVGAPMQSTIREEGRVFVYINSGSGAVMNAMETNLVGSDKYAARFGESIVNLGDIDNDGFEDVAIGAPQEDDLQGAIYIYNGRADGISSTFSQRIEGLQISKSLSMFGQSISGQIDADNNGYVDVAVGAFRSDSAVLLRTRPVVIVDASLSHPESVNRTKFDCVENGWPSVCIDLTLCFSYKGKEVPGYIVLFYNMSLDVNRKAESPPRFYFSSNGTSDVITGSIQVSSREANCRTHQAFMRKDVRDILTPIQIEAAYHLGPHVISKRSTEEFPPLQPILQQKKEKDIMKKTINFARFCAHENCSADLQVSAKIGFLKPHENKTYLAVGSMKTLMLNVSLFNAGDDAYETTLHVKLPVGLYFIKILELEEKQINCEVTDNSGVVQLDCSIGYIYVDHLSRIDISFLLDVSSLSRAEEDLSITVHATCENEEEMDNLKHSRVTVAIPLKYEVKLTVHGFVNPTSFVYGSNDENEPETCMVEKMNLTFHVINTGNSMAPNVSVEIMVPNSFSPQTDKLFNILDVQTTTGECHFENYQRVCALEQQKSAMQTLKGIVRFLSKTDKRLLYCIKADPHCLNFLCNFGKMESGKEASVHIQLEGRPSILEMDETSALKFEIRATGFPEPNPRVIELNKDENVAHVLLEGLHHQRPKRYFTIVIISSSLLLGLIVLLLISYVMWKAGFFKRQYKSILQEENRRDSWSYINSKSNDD

Experiment [8] is described as follows: calorie-restriction mimetic ROS inhibitors, yeast – validation compound set, pilot screen (AID 2706;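 active means superoxide response below 65% of plate, a cut near 3 SD across the whole screen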;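 further: yeast exposed to compound for one week at 30 degrees C before staining; 100% = mean of all compound wells on the same plate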). The note with it: S. cerevisiae aging, superoxide DHE fluorescence; at 10 µM; stronger effect = lower value.
Experiment [9] has as its target Beta-adrenergic receptor kinase 1 (Homo sapiens) (UniProt P25098). Kind of experiment: GRK2 binders displacing RNA aptamer, biochemical, validation, human GRK2, bead flow cytometry (AID 488806;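 active means aptamer binding inhibition above 30%, about 3 SD of noise from non-fluorescent compounds; inactive means inhibition at or below 30%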). The note with it: bead-bound GRK2, FAM-aptamer displacement, at 10 µM, stronger effect = higher value.
Experiment [10] addresses Beta-2 adrenergic receptor (Homo sapiens) (UniProt P07550). As to the kind of experiment: agonist-induced loss of surface beta2AR – cell-based, FAP fluorogen, flow cytometry, validation set, pilot screen (AID 504459;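 active means percent response above 42, roughly 3 SD of non-fluorescent test compounds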;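 further: agonist-driven loss of surface beta2AR via internalization measured by FAP dye flow cytometry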). The note with it: Am2.2-beta2AR cells, at 10 µM, stronger effect = higher value.
In experiment [11] the target is AP-2 complex subunit beta (Homo sapiens) (UniProt P63010). As to the kind of experiment: beta-arrestin/AP2 interaction blockers – biochemical, validation set, GST-AP2 beads, flow cytometry, pilot screen (AID 504541;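 active means inhibition above 54%, about 3 SD of non-fluorescent compounds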;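 further: AP2 carries R879A mutation and is captured from E. coli lysate; bead-bound FITC arrestin peptide fluorescence measuring arrestin peptide binding to AP2; 0% = DMSO wells and 100% = excess unlabeled arrestin peptide control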). The note with it: FITC arrestin peptide, at 10 µM, stronger effect = higher value, AP2 beta2 appendage fragment, R879A mutant.
Sequence of AP-2 complex subunit beta (Homo sapiens) (P63010 whole entry, looked up, the tested form may be a part, one chain of several): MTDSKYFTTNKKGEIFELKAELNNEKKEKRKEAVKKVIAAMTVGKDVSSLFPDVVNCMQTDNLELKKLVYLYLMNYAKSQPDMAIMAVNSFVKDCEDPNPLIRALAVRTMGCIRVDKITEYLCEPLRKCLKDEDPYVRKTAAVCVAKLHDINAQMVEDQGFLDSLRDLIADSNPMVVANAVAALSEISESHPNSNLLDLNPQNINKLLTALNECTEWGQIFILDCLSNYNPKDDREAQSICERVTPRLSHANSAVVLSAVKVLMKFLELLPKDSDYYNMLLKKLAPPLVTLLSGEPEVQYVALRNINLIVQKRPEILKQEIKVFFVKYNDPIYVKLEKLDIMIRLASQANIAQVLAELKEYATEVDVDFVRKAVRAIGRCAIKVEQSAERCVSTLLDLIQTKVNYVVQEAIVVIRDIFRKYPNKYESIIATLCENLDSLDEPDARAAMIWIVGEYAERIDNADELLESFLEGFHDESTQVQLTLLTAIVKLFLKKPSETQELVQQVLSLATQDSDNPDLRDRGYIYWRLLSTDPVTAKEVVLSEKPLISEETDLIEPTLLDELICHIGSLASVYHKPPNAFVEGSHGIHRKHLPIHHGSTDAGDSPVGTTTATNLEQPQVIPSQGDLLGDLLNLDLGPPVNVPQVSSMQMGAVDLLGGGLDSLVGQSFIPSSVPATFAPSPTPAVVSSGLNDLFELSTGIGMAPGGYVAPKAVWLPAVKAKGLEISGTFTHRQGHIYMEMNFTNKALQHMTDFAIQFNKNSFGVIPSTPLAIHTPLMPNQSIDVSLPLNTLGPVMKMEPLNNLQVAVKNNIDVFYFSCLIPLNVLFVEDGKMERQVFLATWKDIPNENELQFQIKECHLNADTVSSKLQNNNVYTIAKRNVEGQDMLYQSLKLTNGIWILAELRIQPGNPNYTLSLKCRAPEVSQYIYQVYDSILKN
A short description of experiment [12]: cytosolic pH regulators acting via V-ATPase – S. cerevisiae, pHLuorin, HTS validation (AID 504600; in the data active means response above about 15%;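 further: plate controls were DMSO for no effect and reference compound for full effect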). The note with it: V-ATPase proton transport, at 10 µM, stronger effect = higher value.
The test system of experiment [13] is anti-desmoglein-3 scFv antibody binding to human DSG3. Kind of experiment: blockers of pathogenic pemphigus antibody–desmoglein-3 binding – biochemical, validation compound set, bead-based, flow cytometry, pilot screen (AID 588368;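 active means binding below the plate cutoff, the plate median minus 3 SD, with a reading above zero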;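 further: signal is the median channel fluorescence of bead-bound GFP antibody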). The note with it: Protein G beads, DSG3-Fc, scFv-GFP binding, at 10 µM, stronger effect = lower value.
Experiment [14] can be described thus: Nile Red efflux blockade in pump-expressing yeast – validation compound set, multiplex, phenotypic, pilot screen (AID 588506;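 active means efflux inhibition above 0.42, the validation set average plus 4 SD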;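 further: Nile Red retained in cells so higher fluorescence means more efflux inhibition; 0 = negative control wells and 1 = enniatin B 25 µM full block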). The note with it: S. cerevisiae pump-expressing triplex, Nile Red efflux flow cytometry; at 10 µM; stronger effect = higher value; the pumps come from Candida albicans.
The target in experiment [15] is ATP-binding cassette sub-family B member 6 (Homo sapiens) (UniProt Q9NP58). As to the kind of experiment: blockers of ABCB6-driven porphyrin uptake – K562-ABCB6 cells, flow cytometry, validation set, pilot screen (AID 588550).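 Further: 0% = DMSO wells and 100% = benzethonium chloride 70 µM positive control.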 The note with it: K562-ABCB6 porphyrin accumulation, 1 h, at 10 µM, stronger effect = higher value.
Sequence of ATP-binding cassette sub-family B member 6 (Homo sapiens) (Q9NP58 whole entry, looked up): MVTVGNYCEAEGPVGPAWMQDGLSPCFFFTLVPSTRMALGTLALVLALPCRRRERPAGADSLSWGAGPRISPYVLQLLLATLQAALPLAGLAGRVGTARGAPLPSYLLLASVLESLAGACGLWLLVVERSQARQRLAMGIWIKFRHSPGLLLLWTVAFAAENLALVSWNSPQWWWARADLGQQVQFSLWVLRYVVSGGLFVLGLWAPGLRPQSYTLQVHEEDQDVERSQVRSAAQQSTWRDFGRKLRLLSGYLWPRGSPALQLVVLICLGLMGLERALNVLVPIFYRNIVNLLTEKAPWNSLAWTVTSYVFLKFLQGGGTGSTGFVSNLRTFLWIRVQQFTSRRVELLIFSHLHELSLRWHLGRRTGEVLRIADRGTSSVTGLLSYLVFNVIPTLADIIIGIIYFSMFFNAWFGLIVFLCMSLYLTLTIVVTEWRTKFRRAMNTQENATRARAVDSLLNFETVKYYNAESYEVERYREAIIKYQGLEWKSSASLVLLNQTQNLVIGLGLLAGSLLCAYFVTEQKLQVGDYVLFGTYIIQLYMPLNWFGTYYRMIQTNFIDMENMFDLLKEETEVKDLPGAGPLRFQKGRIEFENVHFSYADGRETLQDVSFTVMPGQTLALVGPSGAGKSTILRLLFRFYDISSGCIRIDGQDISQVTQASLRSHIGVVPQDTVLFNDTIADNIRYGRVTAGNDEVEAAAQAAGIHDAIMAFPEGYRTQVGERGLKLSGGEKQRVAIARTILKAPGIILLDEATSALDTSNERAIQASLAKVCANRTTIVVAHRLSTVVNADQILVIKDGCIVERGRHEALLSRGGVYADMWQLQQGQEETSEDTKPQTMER
A short description of experiment [16]: AML differentiation inducers, ER-HoxA9 marrow cells – cell-based, GFP/MAC1 double positive, flow cytometry, validation set, primary screen (AID 588685;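 active means differentiation response of at least 50%, scaled between solvent and reference control, from cells with both markers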;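 further: compound exposure lasts four days before antibody staining and flow analysis; 0% = DMSO wells and 100% = 5 µM fulvestrant positive control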). The note with it: stronger effect = higher value, normalized: vehicle 0, fulvestrant 100.

Inconclusive results are not listed. Active and inactive are the calls of the source.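 How the source made its calls, unless noted: active means inhibition above the screen-wide mean plus 3 SD, about 51%; inactive means the rest.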

This is an account of results in PubChem BioAssay.

Sequence of Beta-adrenergic receptor kinase 1 (Homo sapiens) (P25098 whole entry, looked up): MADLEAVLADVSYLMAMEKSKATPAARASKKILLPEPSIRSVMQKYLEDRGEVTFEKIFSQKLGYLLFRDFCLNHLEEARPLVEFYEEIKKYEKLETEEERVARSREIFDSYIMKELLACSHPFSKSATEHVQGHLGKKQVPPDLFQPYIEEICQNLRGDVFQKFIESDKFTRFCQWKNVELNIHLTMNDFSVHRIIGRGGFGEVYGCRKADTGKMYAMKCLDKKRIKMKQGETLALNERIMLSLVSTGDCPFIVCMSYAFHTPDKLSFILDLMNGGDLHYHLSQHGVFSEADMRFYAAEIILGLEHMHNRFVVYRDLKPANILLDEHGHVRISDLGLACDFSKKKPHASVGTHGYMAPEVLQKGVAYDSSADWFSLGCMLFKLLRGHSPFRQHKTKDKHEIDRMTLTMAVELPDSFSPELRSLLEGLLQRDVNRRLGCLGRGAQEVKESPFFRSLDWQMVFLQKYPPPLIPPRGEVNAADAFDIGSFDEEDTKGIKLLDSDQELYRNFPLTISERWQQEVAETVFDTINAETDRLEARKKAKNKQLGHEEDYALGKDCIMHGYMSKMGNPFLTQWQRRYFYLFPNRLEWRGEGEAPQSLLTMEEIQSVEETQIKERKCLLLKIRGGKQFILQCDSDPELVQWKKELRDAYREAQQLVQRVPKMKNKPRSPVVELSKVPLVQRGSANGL
Sequence of Beta-2 adrenergic receptor (Homo sapiens) (P07550 whole entry, looked up): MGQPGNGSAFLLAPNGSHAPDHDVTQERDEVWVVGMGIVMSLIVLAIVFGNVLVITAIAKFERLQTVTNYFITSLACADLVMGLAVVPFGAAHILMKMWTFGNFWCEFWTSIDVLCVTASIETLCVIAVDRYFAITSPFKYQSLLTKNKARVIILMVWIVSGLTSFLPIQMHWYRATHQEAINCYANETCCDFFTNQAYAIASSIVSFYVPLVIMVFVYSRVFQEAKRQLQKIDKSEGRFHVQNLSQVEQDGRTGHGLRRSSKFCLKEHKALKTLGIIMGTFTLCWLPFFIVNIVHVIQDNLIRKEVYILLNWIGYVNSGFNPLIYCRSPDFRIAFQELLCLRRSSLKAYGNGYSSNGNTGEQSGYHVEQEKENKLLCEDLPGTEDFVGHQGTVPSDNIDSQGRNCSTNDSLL

The term inhibition denotes the relative decrease from the control value, in per cent. With `CN(C)c1ccc(C(CN)c2c[nH]c3ccccc23)cc1` (stereo not given), the percent of DMSO control GFP in [1] was 106% (inactive). For the same compound, the GFP response vs DMSO in [2] was 109% (inactive); in experiment [4], 108% (inactive). The percent response of DMSO control in [3] was 104% (inactive). The GFP response, % of DMSO in experiment [5] was 107% (inactive). The compound also showed a double positive events in experiment [6] of 61.4%. The vesicle binding response in [6] was 112% (inactive). The inhibition in [7] is 9.63% (inactive); in experiment [11], 33.6% (inactive); in experiment [15], -9% (inactive). Also, in [8], the superoxide response (% of plate) was 99.4% (inactive). For the same compound, in experiment [9], the aptamer binding inhibition was -10% (inactive). Moreover, the figures for the response in experiment [10] and in [12] were 4.69% (inactive) and -9.67% (inactive), respectively. In addition, the binding (% of control) in experiment [13] was 102% (inactive). For the same compound, the efflux inhibition (fraction of control) in experiment [14] is 0.09 (inactive). Also, the differentiation response in [16] was -16.3% (inactive).
Regarding `Cc1c(Cc2ccccc2)c(=O)oc2c(CN(C)C)c(O)c(Cl)cc12`, the percent of DMSO control GFP in experiment [1] is 98.2% (inactive). For the same compound, the results for the GFP response vs DMSO in experiment [2] and in experiment [4] were 108% (inactive) and 92.7% (inactive), respectively. Moreover, the percent response of DMSO control in experiment [3] is 94.2% (inactive). Also, in [5], the GFP response, % of DMSO is 98% (inactive). Also, in [6], the double positive events is 61.8%. For the same compound, in experiment [6], the vesicle binding response was 358% (inactive). The results for the inhibition in experiment [7], in experiment [11] and in experiment [15] were 0.58% (inactive), 0.49% (inactive) and 2% (inactive), respectively. In addition, in experiment [8], the superoxide response (% of plate) was 98.2% (inactive). For the same compound, in experiment [9], the aptamer binding inhibition is 3% (inactive). Besides, the response in experiment [10] was -3.4% (inactive); in [12], 0.93% (inactive). Besides, in experiment [13], the binding (% of control) is 99.3% (inactive). In addition, in experiment [14], the efflux inhibition (fraction of control) was -0.39 (inactive). Also, the differentiation response in [16] is -5.62% (inactive).
On to `Cc1nnc(NS(=O)(=O)c2ccc(N)cc2)s1`, for which, in experiment [1], the percent of DMSO control GFP was 92.4% (inactive). For the same compound, the GFP response vs DMSO in experiment [2] was 126% (inactive); in experiment [4], 83.6% (inactive). In addition, the percent response of DMSO control in experiment [3] is 92.6% (inactive). The GFP response, % of DMSO in experiment [5] was 92.8% (inactive). Besides, the double positive events in [6] was 61.7%. Further, the vesicle binding response in [6] is 123% (inactive). Besides, the inhibition in experiment [7] is 19.1% (inactive); in [11] it was 2.68% (inactive); in experiment [15] it was 14% (inactive). For the same compound, the superoxide response (% of plate) in experiment [8] is 102% (inactive). Further, the aptamer binding inhibition in experiment [9] is 8% (inactive). The response was 2.41% (inactive) in experiment [10] and 0.26% (inactive) in [12]. Further, in experiment [13], the binding (% of control) was 100% (inactive). For the same compound, in experiment [14], the efflux inhibition (fraction of control) is -0.24 (inactive). In addition, in experiment [16], the differentiation response is 0% (inactive).
As to `CC(C)[C@H]1CN(C)CCN1Cc1cn(C)nc1-c1cccc(Cl)c1`, the percent of DMSO control GFP in experiment [1] is 105% (inactive). Further, the GFP response vs DMSO was 104% (inactive) in experiment [2] and 90.1% (inactive) in experiment [4]. In addition, in experiment [3], the percent response of DMSO control is 98.9% (inactive). Further, the GFP response, % of DMSO in experiment [5] was 102% (inactive). Further, in experiment [6], the double positive events was determined as 58.1%. Also, the vesicle binding response in experiment [6] is 48.9% (inactive). For the same compound, the figures for the inhibition in [7], in [11] and in experiment [15] were 3.7% (inactive), 19.9% (inactive) and 1% (inactive), respectively. Further, in [8], the superoxide response (% of plate) was 104% (inactive). The aptamer binding inhibition in experiment [9] was -1% (inactive). In addition, the response in experiment [10] was -4.02% (inactive); in [12], -0.96% (inactive). Further, the binding (% of control) in experiment [13] was 99.3% (inactive). Moreover, in experiment [14], the efflux inhibition (fraction of control) is 0.3 (inactive). Further, in experiment [16], the differentiation response is 3.18% (inactive).
`O=c1[nH]cnc2[nH]ncc12`: in [1], the percent of DMSO control GFP is 103% (inactive). Also, the figures for the GFP response vs DMSO in [2] and in [4] were 103% (inactive) and 90.4% (inactive), respectively. In [3], the percent response of DMSO control is 96.5% (inactive). The GFP response, % of DMSO in experiment [5] is 95% (inactive). Moreover, the double positive events in [6] turned out to be 55.6%. In [6], the vesicle binding response was 154% (inactive). The figures for the inhibition in experiment [7], in [11] and in experiment [15] were 15% (inactive), 2.53% (inactive) and -64% (inactive), respectively. Also, the superoxide response (% of plate) in experiment [8] is 98% (inactive). For the same compound, in [9], the aptamer binding inhibition is 0% (inactive). In addition, the figures for the response in [10] and in experiment [12] were -2.08% (inactive) and -1.12% (inactive), respectively. Moreover, the binding (% of control) in [13] was 103% (inactive). In addition, the efflux inhibition (fraction of control) in experiment [14] is 0.005 (inactive). Further, in experiment [16], the differentiation response was 7.13% (inactive).
